Screening results: PubChem, The Scripps Research Institute Molecular Screening Center
ssDAF12 agonist = activators of S. stercoralis DAF-12 nuclear receptor; activation, % at 6.8 µM; hit rate 1% among 370,000; AID 652126; HEK293 ssDAF-12/GRIP1 lit1-tk-luc reporter, luminescence; % of 3 µM dafachronic acid response;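 active means activation above the mean over all tested compounds plus 3 SD, cut at about 0.9% in these data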
hcDAF12 agonist = H. contortus DAF-12 activation, primary screen; activation, % at 6.8 µM; HEK293 hcDAF-12 lit1-tk-luc reporter, luminescence; 0% DMSO, 100% Δ7-dafachronic acid; hit rate 1.4% among 370,000; AID 652067;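 active means activation above the mean of all tested compounds plus 3 SD, cut at about 5.5% in these data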
SMARCA2 activ = increases SMARCA2 function in MMTV reporter cells | MG213 cells, MMTV-luciferase reporter, dexamethasone, overnight | activation, % at 9.1 µM | hit rate 1% among 370,000; in the data active means activation above about 7.8%
hgDAF12 agonist = agonists of H. glycines DAF-12 nuclear receptor; HEK293 GAL4-hgDAF12 UAS-luciferase reporter, agonist luminescence; normalized to butyrate control; activation, % at 6.8 µM; hit rate 1.8% among 370,000; AID 687014;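 active means activation above a cutoff set at the mean of all screened compounds plus 3 SD, cut at about 10% in these data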
DAX1 inh-1 = inhibits human nuclear receptor DAX1; HEK293 Gal4-DAX1 luciferase reporter, luminescence; inhibition, % at 6.75 µM; hit rate 0.99% among 340,000; P51843;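 active means inhibition above the mean over all tested compounds plus 3 SD, cut at about 4.2% in these data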;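 further: inhibition shows as a rise in luminescence from relieved DAX1 repression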
Target sequence (P51843 207-470 limits assumed): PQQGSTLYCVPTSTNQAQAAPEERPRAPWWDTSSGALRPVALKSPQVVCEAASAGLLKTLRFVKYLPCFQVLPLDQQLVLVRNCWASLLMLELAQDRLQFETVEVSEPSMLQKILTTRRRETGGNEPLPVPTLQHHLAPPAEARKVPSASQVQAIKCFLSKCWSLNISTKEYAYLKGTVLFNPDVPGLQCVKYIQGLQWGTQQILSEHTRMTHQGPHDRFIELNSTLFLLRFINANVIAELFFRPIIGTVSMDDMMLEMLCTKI
DAX1 inh-2 = blocks DAX1 repression of SF-1 activated StAR promoter; HEK293T StAR-luciferase reporter, SF-1/DAX-1 repression relief; inhibition, % at 6.8 µM; hit rate 1.1% among 370,000;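 active means inhibition above the mean over all tested compounds plus 3 SD, cut at about 3.6% in these data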;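 further: higher inhibition means more luminescence from relief of DAX-1 repression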
SMARCA2 conf = confirmation of SMARCA2 (BRM) function activators; shares compounds with SMARCA2 activ; MG213 cells, MMTV-luciferase with dexamethasone, luminescence, overnight; MG213 cells expressing E1A, Rb sequestered; DMSO wells 0%, reference activator 100%; activation, % at 9.1 µM; hit rate 30% among 3,500;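 active means activation above its plate's cutoff, the mean activation of tested wells plus 3 SD, cut at about 7.9% in these data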
GAL4-VP16 Luc = activates GAL4-VP16 luciferase, flagging SMARCA2 activator hits. hit rate 41% among 3,500. activation, % at 9.1 µM. HEK293 GAL4-VP16 pG5luc reporter, luciferase luminescence; scaled: DMSO wells 0%, SAHA wells 100%. shares compounds with SMARCA2 activ;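 active means activation above the solvent-only control well mean plus 3 SD, averaged across control plates, cut at about 5.2% in these data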
A number is an active result; n = inactive; x = no result shown. Shown are actives, neighbours in structure and some others; about 4.8% of the full set was active somewhere.

SMILES	ssDAF12 agonist	hcDAF12 agonist	SMARCA2 activ	hgDAF12 agonist	DAX1 inh-1	DAX1 inh-2	SMARCA2 conf	GAL4-VP16 Luc
COc1ccc(/C=N/NC(=O)OC(C)(C)C)cc1OC	n	n	8.4	n	n	n	n	n
O=C(COC(=O)c1ccccc1C(=O)c1ccc(Cl)c([N+](=O)[O-])c1)NC1CCCCCC1	n	n	9.4	n	n	n	n	n
O=C(Nc1ccccc1C(=O)NCCc1ccccc1)c1ccco1	n	n	9.1	11	n	n	11	7.4
CCC(=O)NC(c1ccccc1)c1nc2ccccc2[nH]1 (configuration not stated)	n	n	8.5	n	n	n	n	n
CN(c1cccc(NC(=O)COc2ccc(Cl)cc2Cl)c1)S(C)(=O)=O	n	n	9.4	n	n	n	n	9.1
COc1ccc(/C=N\NC(=O)c2ccc(=O)[nH]n2)cc1O	n	n	12	n	n	n	n	n
CC(=O)N1CCc2c(sc(NC(=O)C3CC3)c2-c2nc3ccccc3s2)C1	n	n	n	n	n	n	x	x
COc1ccc(C2=NOC(C(=O)Nc3cc(Br)ccc3O)C2)cc1OC (configuration not stated)	n	n	8.6	n	n	n	n	n
CN1CCN(c2cnn(-c3ccccc3)c(=O)c2Br)CC1	n	n	n	n	n	n	x	x
O=C1NC(=Nc2cccnc2)S/C1=C/c1ccc(F)cc1	n	n	8.4	n	x	n	n	n
CCCN1CCCCC(NC(=O)c2ccc(Cl)cc2Cl)C1=O (configuration not stated)	n	n	n	n	x	n	x	x
CCOC(=O)c1sc2nc3c(SCCC(=O)O)cc(C(=O)c4cc(OC)ccc4O)cn3c(=O)c2c1C	n	n	n	n	n	n	x	x
COC(=O)Cc1nnn2c1[C@H](C)[C@@H](OC)c1cccc(Cl)c1-2	n	n	n	n	x	n	x	x
CN1CCN(C(=O)c2cn(C)c3ccc(S(=O)(=O)N(C)C4CCCCC4)cc3c2=O)CC1	n	n	8.5	n	n	n	n	n
CC1CCc2c(sc(/N=C/c3ccco3)c2C(N)=O)C1 (configuration not stated)	n	n	8.8	n	n	n	n	6.2
C#CCCCN([C@H](C(=O)OC)C(C)C)S(=O)(=O)c1ccccc1Br	n	n	n	n	x	n	x	x
COc1cc2c(cc1NC(=O)CSc1nnc(-c3cccc(Cl)c3)n1-c1ccccc1)oc1ccccc12	n	n	n	n	x	n	x	x
Cc1cccn2c(=O)c(/C=C(\C#N)C(=O)NCc3ccco3)c(N3CCOCC3)nc12	n	n	11	n	x	n	n	n
O=C(NCCc1c[nH]c2ccccc12)OCc1cn(Cc2cccc(F)c2)nn1	n	n	n	n	x	n	x	x
Cn1c(SCCc2ccccc2)nnc1-c1ccco1	n	n	9.4	13.0	x	n	n	n
Cc1c(C(=O)Nc2ccc(Cl)cc2)c2ccccn2c1C(=O)c1ccc(F)cc1	n	n	n	n	n	n	x	x
COc1ccccc1OCc1nc2ccccc2n1C	n	n	10	n	n	n	12	7.5
Cc1cc(N/N=C(/CCC(=O)O)C(=O)O)nc2ccccc12	n	n	n	n	n	n	x	x
Cc1ccc(C(=O)N/N=C\c2ccccn2)cn1	n	n	n	n	n	n	x	x
C[C@H]1[C@@H](OC(=O)N2CCOCC2)CC[C@@]23CCCN2C(=O)CCC[C@@H]13	n	n	x	n	x	x	x	x
SMILES	ssDAF12 agonist	hcDAF12 agonist	SMARCA2 activ	hgDAF12 agonist	DAX1 inh-1	DAX1 inh-2	SMARCA2 conf	GAL4-VP16 Luc
Cc1cc(-c2ccc(Br)cc2)n2nc(C)cc2n1	n	n	n	n	n	n	x	x
O=C1C(=Cc2cccs2)Oc2ccccc21	n	n	8.7	n	n	n	n	n
CCOC(=O)Cc1nc(N2CCN(CCN)CC2)c2c(C)c(C(=O)OCC)sc2n1	n	n	n	n	x	n	x	x
COc1ccc(/C=N\NC(=O)C2CCCC2)cc1Br	n	n	9.0	n	n	n	n	n
CN1CC(O)([C@H](Cc2ccccc2)NC(=O)OC(C)(C)C)OCC1C(=O)NCc1cccc2ccccc12 (some centres not stated)	n	n	x	n	x	x	x	x
CCOc1ccc(C(=O)Nc2nc(C)c(C(=O)OC)s2)cc1	n	n	8.8	n	x	n	8.7	12
Cc1ccc(CN2CCCCC(NC(=O)c3ccc(COc4ccccc4)cc3)C2=O)cc1 (configuration not stated)	n	n	n	n	x	n	x	x
O=C(Nc1cc2c(oc1=O)CCCC2=O)c1ccc(Cl)cc1	n	n	9.4	n	n	n	n	n
O=C(Nc1ccc(F)cc1)OCc1cn(Cc2cccc(Cl)c2)nn1	n	n	n	n	x	n	x	x
Oc1ccccc1-c1nnc(COc2ccc(Cl)cc2Cl)o1	n	n	9.3	n	n	n	n	13
C=CS(=O)(=O)c1c2cc(OC)ccc2nc2ccc(OC)cc12	n	n	15	n	n	n	n	13
Cn1cccc1C(=O)N1CCN(S(=O)(=O)c2cccs2)CC1	n	n	n	n	x	n	x	x
CCOc1ccccc1/C=N/NC(=O)c1cc(C(C)C)[nH]n1	n	n	n	n	n	n	x	x
COc1cc2c(cc1OC)-c1cc(Nc3ccccc3Br)nc(=O)n1CC2	n	n	12.7	n	n	n	8.6	15.6
N#Cc1cc(O)c(-n2nnc3ccccc32)cc1C#N	n	n	n	n	n	n	x	x
Cc1sc2nc3c4ccccc4c(NCc4ccco4)nn3c(=O)c2c1C	n	7.5	13	14	n	n	43	19
CCCSc1nnc(NC(=O)Nc2ccc(C)cc2)s1	n	n	8.0	n	x	n	n	n
C[C@H](CCCCC1(C)OCCO1)CCC(=O)N(c1ccccc1)c1ccccc1	n	n	n	n	x	n	x	x
O=C1/C(=C/c2cccnc2)SC(=S)N1CCc1ccccc1	n	n	8.7	n	n	n	n	n
NC(=O)C1CC(=O)N(c2ccc(OCc3c(Cl)cccc3Cl)cc2)C1 (configuration not stated)	n	n	8.7	n	n	n	n	n
O=C(N/N=C/C(Br)=C/c1ccccc1)c1ccccc1F	n	n	13	n	n	n	11	12
O=c1oc2cc(Cl)ccc2n1CSc1nc2ccccc2s1	n	6.5	8.8	11.6	n	n	n	11.5
O=C(N/N=C/c1ccc(Cl)cc1Cl)c1n[nH]c2c1CCCC2	n	n	9.5	n	n	n	n	8.0
NC(=S)c1ncc(C(F)(F)F)cc1Cl	n	n	8.6	n	n	n	n	n
Cc1ccc(C)c(OCC(=O)Nc2cccc(C(=O)O)c2)c1C	n	n	n	n	n	n	x	x
CCC1CCCCN1CCCNC(=O)c1ccc(N2CCCC2=O)cc1 (configuration not stated)	n	n	n	n	n	n	x	x
